Screening results as filed in PubChem.
Only some compounds are listed: those with a hit (about 12% of all), similar ones and a draw of the others.
PLK1 PBD inh – PLK1 (human) polo-box domain binding inhibition; P53350; Plk1 PBD binding of FITC phosphopeptide, fluorescence polarization; Potency, µM, hits mostly inhibitors; actives 2.8% (n = 360,000); AID 720504; also: series mostly up to about 57 µM; nearly all actives have a fitted effect of over 65% in size
BAZ2B inh – blocks human BAZ2B. AlphaScreen BAZ2B-H3K14Ac peptide displacement. Potency, µM (titrated, usually from 114 µM), most hits filed as inhibitors. actives 4.4% (n = 360,000). AID 504333; also: nearly all actives have a fitted effect of over 60% in size
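BAZ2B 50 nM plus b-H3(5-23)K14Ac 50 nM, PBS pH 7.4/0.01% Tween-20, 30 min RT; compound added (max 110 uM), 30 min RT; streptavidin donor/Ni-chelate acceptor beads 10 ug/mL final, 20 min dark; AlphaScreen read.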
G9a block – inhibitors of human histone lysine methyltransferase G9a; AID 504332; Potency, µM (titrated, usually from 102 µM), hits mostly inhibitors; actives 8.8% (n = 350,000); G9a H3K9 monomethylation, AlphaScreen, 2 h; Q96KQ7; also: nearly all actives have a fitted effect of over 75% in size
Target sequence (Q96KQ7 913-1193 limits assumed): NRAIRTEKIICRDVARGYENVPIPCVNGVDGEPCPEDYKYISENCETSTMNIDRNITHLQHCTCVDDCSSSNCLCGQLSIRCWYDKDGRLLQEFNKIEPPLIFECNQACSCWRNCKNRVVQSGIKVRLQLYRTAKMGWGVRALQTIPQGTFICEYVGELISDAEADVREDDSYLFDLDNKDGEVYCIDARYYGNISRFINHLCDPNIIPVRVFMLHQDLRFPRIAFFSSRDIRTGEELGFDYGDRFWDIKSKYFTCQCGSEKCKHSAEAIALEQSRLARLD
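Step 1: enzyme (final 20 nM) with compound, 15 min RT. Step 2: substrate peptide 500 nM and SAM 20 uM, 2 h RT. Step 3: anti-H3K9me1 antibody and AlphaScreen beads, 10 min, then plate read.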
HP1b chromo inh – inhibitors of HP1-beta chromodomain binding to methylated histone tails. P83916. actives 0.56% (n = 390,000). AlphaScreen HP1-beta / biotin-H3K9me3 peptide binding. Potency, µM (highest dose often 114 µM), hits mostly inhibitors; also: nearly all actives have a fitted effect of over 70% in size
Target sequence (P83916 whole entry, looked up): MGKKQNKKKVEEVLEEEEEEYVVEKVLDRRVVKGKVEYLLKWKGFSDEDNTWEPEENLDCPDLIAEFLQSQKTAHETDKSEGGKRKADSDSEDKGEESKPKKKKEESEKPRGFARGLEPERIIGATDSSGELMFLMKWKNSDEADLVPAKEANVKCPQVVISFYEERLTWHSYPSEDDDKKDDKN
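HP1-beta protein (50 nM final) preincubated 30 min at room temperature with biotinylated H3(1-18)K9me3 peptide (50 nM) in PBS pH 7.4, 0.01% Tween-20, then compound added for 30 min. AlphaScreen streptavidin donor/nickel chelate acceptor beads (10 ug/mL final), 30 min dark, luminescence read.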
Sfp PPTase inh – inhibitors of Bacillus subtilis Sfp phosphopantetheinyl transferase | Potency, µM, hits mostly inhibitors | Q9F4F7 | Biochemical Sfp PPTase activity, qHTS | AID 1490 | actives 3.5% (n = 310,000);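 also: the enzyme is Sfp with the accession as filed and its product quenches rhodamine fluorescence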
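Fluorescence-quenching assay with 15 nM Sfp, 5 uM rhodamine-CoA and 12.5 uM BHQ-2-labelled ybbR peptide in pH 7.6 Hepes/MgCl2 buffer. Enzyme was pre-incubated with compound for 15 min at room temperature. Rate was taken from the 30-min fluorescence change (525/598 nm).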
JMJD2A Tudor inh – blocks the human JMJD2A Tudor domain; AID 504339; O75164; actives 4.4% (n = 390,000); Potency, µM (series often up to 114 µM), actives largely listed as inhibitors; AlphaScreen JMJD2A-Tudor / H3K4me3 peptide binding; also: nearly all actives have a fitted effect of over 50% in size
Of the large screens only hits and unclear results are named; the others gave an inactive call; ! = not active in a repeat. Calls follow the shape of the dose curve; as a rule, active = well fitted curve in the direction sought with a large enough effect; inconclusive = small, poorly fitted or top-dose-only effect, or another doubt; inactive = no such curve, though single readings can be large; an effect the other way counts as inactive or inconclusive.

O=C(NNC(=S)NC(=O)c1ccc(F)cc1)c1cccnc1	G9a block 11µM
CCCN(C)C1CN(Cc2cn(Cc3ccc(OC)cc3)nn2)S(=O)(=O)C1 (stereo not given)	none (no result: BAZ2B inh, G9a block, HP1b chromo inh, Sfp PPTase inh, JMJD2A Tudor inh)
O=C(CN1C(=O)NC2(CCCCCC2)C1=O)NCCc1ccccc1	none (no result: Sfp PPTase inh)
COc1ccc(C2CC(=O)C3=C(C2)Nc2ccccc2N(C(C)=O)C3c2ccco2)cc1 (stereo not given)	none
Cn1c(=O)n(CCCO)c(=O)c2c1nc1n2CCCN1Cc1ccccc1	BAZ2B inh inconclusive, G9a block inconclusive
O=C1ON=C(c2cccc([N+](=O)[O-])c2)/C1=C/c1ccc(O)cc1	PLK1 PBD inh 1.5µM, BAZ2B inh inconclusive, G9a block 22µM
N#C/C(=C\c1ccc(-c2ccccc2Cl)o1)C(=O)Nc1nc2ccccc2s1	none
CN(C)CCCn1c(=O)n(Cc2ccco2)c(=O)c2c3c(sc21)CCCCC3	G9a block inconclusive, Sfp PPTase inh 20µM
CN(C(=O)COC(=O)CSc1ccc([N+](=O)[O-])cc1)c1ccccc1	PLK1 PBD inh 13.4µM, HP1b chromo inh inconclusive, JMJD2A Tudor inh 79.4µM (no result: Sfp PPTase inh)
Cc1cc2oc(C(=O)Nc3ccc(S(=O)(=O)Nc4onc(C)c4C)cc3)cc(=O)c2cc1C	none (no result: PLK1 PBD inh, Sfp PPTase inh)
CCCCN(C(=O)c1ccc(Br)o1)C1CCS(=O)(=O)C1 (stereo not given)	G9a block 50µM (no result: Sfp PPTase inh)
COC(=O)c1cc2c(ccn2-c2ccc(F)cc2)n1CC(C)C	BAZ2B inh inconclusive, G9a block 44.7µM, JMJD2A Tudor inh inconclusive
CCN(CC)CCOC(=O)c1ccc(NC(=O)CCCN2C(=O)/C(=C\c3cccs3)SC2=S)cc1	BAZ2B inh 20µM, HP1b chromo inh inconclusive, Sfp PPTase inh 50µM, JMJD2A Tudor inh 25µM (no result: G9a block)
CCCCCC(=O)Nc1nc(C)c(-c2csc(Nc3ccccc3OC)n2)s1	BAZ2B inh inconclusive, G9a block inconclusive, JMJD2A Tudor inh inconclusive
COCCN(C(=S)Nc1ccc(OC)c(Cl)c1)C1CCN(C(C)C)CC1	PLK1 PBD inh 13µM, G9a block inconclusive, Sfp PPTase inh 40µM
COc1ccc(S(=O)(=O)N2CCOCC2)cc1NC(=O)c1cccc(Cl)c1	none (no result: G9a block)
O=C(O)Cc1sc(Nc2cccc3ccccc23)nc1-c1ccc(F)cc1	G9a block 45µM
COc1ccc(/C=N/Nc2nc(N3CCCC3)nc(N3CCCC3)n2)cc1O	G9a block 3.5µM
O=C(CNC(=O)c1ccc(Cl)cc1)Nc1ccc(S(=O)(=O)Nc2ncccn2)cc1	BAZ2B inh inconclusive, G9a block 22µM
O=S(=O)(c1cccc2nsnc12)N1CCOCC1	none
CC(=O)Nc1ccc(NC(=O)CSc2ccc(-c3ccc4c(c3)OCO4)nn2)cc1	G9a block 7.9µM
Cc1cccc(N2CCN(C(=O)C3CCC(=O)N(C4CC4)C3)CC2)c1C (stereo not given)	PLK1 PBD inh 7.5µM, JMJD2A Tudor inh inconclusive
CCCC(=O)Nc1nc(C)c(-c2csc(Nc3ccccc3C)n2)s1	PLK1 PBD inh inconclusive, BAZ2B inh inconclusive, G9a block 11µM, Sfp PPTase inh 20µM, JMJD2A Tudor inh inconclusive
COc1ccc(C(=O)NC(=S)Nc2cccnc2)cc1Cl	G9a block 50µM, JMJD2A Tudor inh inconclusive
c1ccc(Cn2nnc3ccccc32)cc1	none
OC(COCc1cccs1)CN1CCN(c2ccccc2Cl)CC1 (stereo not given)	none
COC(=O)c1cc(NS(=O)(=O)c2ccc(NCc3cccnc3)c([N+](=O)[O-])c2)cc(C(=O)OC)c1	none
CC1CCCN(CCCOc2ccc(Cl)cc2Br)C1 (stereo not given)	G9a block 10µM, HP1b chromo inh inconclusive, JMJD2A Tudor inh 22µM
CCCCN(C=O)c1c(CC)nc2ccc(C(=O)NCCOc3ccc(OC)cc3)cn12	none (no result: BAZ2B inh, G9a block, HP1b chromo inh, Sfp PPTase inh, JMJD2A Tudor inh)
Cc1ccc(OCCCc2c(C)n[nH]c2C)cc1	BAZ2B inh inconclusive, G9a block inconclusive
Cc1ccc(-c2[nH]ncc2CNC(C)c2ccccc2)cc1 (stereo not given)	HP1b chromo inh inconclusive, JMJD2A Tudor inh 4.47µM (no result: PLK1 PBD inh, BAZ2B inh, G9a block, Sfp PPTase inh)
COc1ccc(CCN2C(=O)C3C(C2=O)C2C=CC3C23CC3)cc1OC (stereo not given)	PLK1 PBD inh 24µM, JMJD2A Tudor inh inconclusive (no result: BAZ2B inh)
Cc1nc(SCC(=O)Nc2cccc(Cl)c2)n[nH]1	none
O=C(Nc1ccc(Cc2ccncc2)cc1)c1ccc([N+](=O)[O-])o1	BAZ2B inh inconclusive (no result: G9a block)
CCN(CC)C(=O)CC(c1cc(OC)c(OC)c(OC)c1)c1c(O)cc(OC)cc1OC (stereo not given)	none
CC(=O)N1CCc2cc(S(=O)(=O)Nc3ccc(C)c(C)c3)ccc21	none (no result: PLK1 PBD inh, BAZ2B inh, G9a block, HP1b chromo inh, Sfp PPTase inh)
CCOC(=O)C1(C)CCN1C(=O)c1oc2ccccc2c1C (stereo not given)	none (no result: BAZ2B inh, G9a block, HP1b chromo inh, Sfp PPTase inh, JMJD2A Tudor inh)
Cc1cc2nc3c(=O)n(C)c(=O)n(C)c3nc2cc1N=CN(C)C	G9a block 16µM (no result: PLK1 PBD inh, Sfp PPTase inh)
CCCCCCCCCCCCCC[N+](C)(C)Cc1ccccc1	Sfp PPTase inh 40µM (no result: PLK1 PBD inh, BAZ2B inh, HP1b chromo inh, JMJD2A Tudor inh)
O=C(NN=C1CCCC1)c1cccc(O)c1	none
Cc1ccc(-n2c(C)cc(C(=O)C(=O)Nc3ccccc3)c2C)c(C)c1	none (no result: PLK1 PBD inh, Sfp PPTase inh)
C=C(C)CSc1nnc([C@@H]2CCCN2C(=O)OC(C)(C)C)o1	none
CC(C)Cn1c(/C=C/c2ccco2)nc2ccccc21	G9a block 7.9µM, Sfp PPTase inh 35µM
COc1ccc(-c2cc(C(F)(F)F)nc(S(=O)(=O)CCCC(=O)Nc3cccc(O)c3)n2)cc1OC	none
O=C(NCCCc1cnc[nH]1)NCCCN(Cc1ccc(Cl)cc1)c1ccc(Br)cn1	HP1b chromo inh inconclusive, JMJD2A Tudor inh 45µM (no result: PLK1 PBD inh, BAZ2B inh, G9a block, Sfp PPTase inh)
Cc1ccc(Oc2ccccc2/C=N/O)cc1	PLK1 PBD inh 3.4µM
CC(C)(C)NC(=O)CSc1nnc(NC(=O)CCn2cnc3ccccc3c2=O)s1	JMJD2A Tudor inh 25µM
COc1cc(OC)c(NC(=O)c2nn(C)c3c2COc2ccccc2-3)cc1Cl	G9a block 2.2µM (no result: PLK1 PBD inh, Sfp PPTase inh)
Cc1[nH]n(-c2ncc(-c3ccc(Cl)cc3)s2)c(=O)c1C(c1ccc(Cl)cc1)C(C#N)C#N (stereo not given)	PLK1 PBD inh 9.5µM, BAZ2B inh inconclusive, G9a block inconclusive, HP1b chromo inh inconclusive, Sfp PPTase inh inconclusive, JMJD2A Tudor inh 56µM
